# Measurements from the supplement of paper PMC10849652.
# About 7,900 targets were measured; listed, in parts, are those with a hit and a random draw of the rest. About 0.6% of all pairs of compound and target were hits. A number with no mark means an inactive call.
# Compound: CCCCN(Cc1ccc(C(=O)NO)cc1)C(=O)Nc1ccccc1 [Nexturastat A]
# Assay: log2 fold change, soluble protein after heating vs DMSO (PISA); higher = thermal stabilisation; K562 cells, 10 uM, 30 min; active = over 0.2 and 3.5 SD of the protein, either way, in both replicates (recomputed)
# How it was run: (§1)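 K562 cells at 2×10^6 cells/mL were exposed to 10 μM compound for 30 min, then aliquots were heated for 3 min across 48°C-58°C, pooled, and extracted in PBS containing 0.5% NP-40 at 4°C. The supernatant after 21,000xg for 90 min was taken as soluble protein and measured by TMTpro 16plex LC-MS/MS with channel sums equalised. Thermal stability is reported relative to control samples, with values from duplicates. Fold changes are given on a log2 scale.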
# UniProt Q13685, sequence (Q13685 whole entry, looked up): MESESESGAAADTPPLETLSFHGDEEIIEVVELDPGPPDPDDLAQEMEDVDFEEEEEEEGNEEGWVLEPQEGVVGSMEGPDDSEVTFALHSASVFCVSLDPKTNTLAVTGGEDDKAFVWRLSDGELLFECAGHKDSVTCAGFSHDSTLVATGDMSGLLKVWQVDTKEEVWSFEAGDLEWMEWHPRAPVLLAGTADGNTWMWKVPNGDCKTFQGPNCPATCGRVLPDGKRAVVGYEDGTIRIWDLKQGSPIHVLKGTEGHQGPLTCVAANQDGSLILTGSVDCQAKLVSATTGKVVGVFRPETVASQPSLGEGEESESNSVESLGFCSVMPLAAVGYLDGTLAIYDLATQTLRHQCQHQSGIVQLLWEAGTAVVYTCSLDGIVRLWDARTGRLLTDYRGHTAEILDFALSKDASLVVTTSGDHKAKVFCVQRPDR
# UniProt O14727, sequence (O14727 whole entry, looked up): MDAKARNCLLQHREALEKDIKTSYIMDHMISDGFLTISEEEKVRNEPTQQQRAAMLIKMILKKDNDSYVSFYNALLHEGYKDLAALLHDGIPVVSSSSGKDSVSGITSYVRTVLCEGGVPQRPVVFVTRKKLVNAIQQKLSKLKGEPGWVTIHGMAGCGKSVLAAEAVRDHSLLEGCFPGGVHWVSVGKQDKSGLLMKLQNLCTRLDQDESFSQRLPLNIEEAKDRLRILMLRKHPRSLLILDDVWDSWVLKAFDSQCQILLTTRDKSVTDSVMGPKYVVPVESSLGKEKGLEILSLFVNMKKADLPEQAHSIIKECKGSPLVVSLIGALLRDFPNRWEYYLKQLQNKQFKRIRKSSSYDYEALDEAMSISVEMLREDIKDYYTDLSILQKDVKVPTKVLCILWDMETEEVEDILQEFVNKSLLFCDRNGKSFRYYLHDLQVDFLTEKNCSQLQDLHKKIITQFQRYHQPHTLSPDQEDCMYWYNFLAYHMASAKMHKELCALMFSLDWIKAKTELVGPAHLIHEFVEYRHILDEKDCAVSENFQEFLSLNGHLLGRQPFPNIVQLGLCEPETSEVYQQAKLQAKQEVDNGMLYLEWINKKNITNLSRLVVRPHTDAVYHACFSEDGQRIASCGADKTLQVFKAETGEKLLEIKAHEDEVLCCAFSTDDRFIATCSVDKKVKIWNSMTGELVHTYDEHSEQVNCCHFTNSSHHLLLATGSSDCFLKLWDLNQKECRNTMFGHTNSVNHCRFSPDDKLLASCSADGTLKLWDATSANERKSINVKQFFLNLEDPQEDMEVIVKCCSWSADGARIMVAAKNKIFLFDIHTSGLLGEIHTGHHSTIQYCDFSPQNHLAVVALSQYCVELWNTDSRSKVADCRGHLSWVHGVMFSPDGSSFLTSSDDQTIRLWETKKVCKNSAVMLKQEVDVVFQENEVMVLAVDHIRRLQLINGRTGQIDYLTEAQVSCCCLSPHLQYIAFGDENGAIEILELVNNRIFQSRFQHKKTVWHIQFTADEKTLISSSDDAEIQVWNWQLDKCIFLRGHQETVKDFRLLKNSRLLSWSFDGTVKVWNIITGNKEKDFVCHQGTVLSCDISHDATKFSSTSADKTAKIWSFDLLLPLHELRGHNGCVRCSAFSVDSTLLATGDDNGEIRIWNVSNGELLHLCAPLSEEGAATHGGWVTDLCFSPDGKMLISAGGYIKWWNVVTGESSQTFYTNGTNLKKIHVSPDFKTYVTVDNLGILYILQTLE
# UniProt P55008, sequence (P55008 whole entry, looked up): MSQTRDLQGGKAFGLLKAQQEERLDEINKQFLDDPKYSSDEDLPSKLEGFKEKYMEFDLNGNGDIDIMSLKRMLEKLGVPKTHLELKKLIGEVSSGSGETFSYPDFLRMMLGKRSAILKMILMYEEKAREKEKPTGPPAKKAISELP
# UniProt P49189, sequence (P49189 whole entry, looked up): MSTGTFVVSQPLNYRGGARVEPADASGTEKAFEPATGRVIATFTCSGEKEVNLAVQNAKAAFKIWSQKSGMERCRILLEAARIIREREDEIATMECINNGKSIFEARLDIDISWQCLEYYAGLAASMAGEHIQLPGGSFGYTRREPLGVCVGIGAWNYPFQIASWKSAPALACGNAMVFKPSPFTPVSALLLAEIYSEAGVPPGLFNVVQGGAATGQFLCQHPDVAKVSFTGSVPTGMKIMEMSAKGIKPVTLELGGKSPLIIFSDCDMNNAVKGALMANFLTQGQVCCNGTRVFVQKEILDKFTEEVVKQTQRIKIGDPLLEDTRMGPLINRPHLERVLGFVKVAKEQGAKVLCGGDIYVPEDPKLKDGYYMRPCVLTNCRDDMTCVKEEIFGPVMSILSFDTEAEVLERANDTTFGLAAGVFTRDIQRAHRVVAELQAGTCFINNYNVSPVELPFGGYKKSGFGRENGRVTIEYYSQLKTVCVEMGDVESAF
# UniProt Q9BRQ8, sequence (Q9BRQ8 whole entry, looked up): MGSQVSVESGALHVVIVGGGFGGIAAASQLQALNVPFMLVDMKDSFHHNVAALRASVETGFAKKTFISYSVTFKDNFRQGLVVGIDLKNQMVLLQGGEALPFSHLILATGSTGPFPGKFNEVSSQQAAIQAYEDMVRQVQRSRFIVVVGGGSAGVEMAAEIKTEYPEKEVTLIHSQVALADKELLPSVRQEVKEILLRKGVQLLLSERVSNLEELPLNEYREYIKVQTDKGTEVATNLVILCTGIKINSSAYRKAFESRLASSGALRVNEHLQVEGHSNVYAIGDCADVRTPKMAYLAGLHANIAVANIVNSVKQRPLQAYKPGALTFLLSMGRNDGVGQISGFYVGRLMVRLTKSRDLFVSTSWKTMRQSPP
# UniProt Q9UEY8, sequence (Q9UEY8 whole entry, looked up): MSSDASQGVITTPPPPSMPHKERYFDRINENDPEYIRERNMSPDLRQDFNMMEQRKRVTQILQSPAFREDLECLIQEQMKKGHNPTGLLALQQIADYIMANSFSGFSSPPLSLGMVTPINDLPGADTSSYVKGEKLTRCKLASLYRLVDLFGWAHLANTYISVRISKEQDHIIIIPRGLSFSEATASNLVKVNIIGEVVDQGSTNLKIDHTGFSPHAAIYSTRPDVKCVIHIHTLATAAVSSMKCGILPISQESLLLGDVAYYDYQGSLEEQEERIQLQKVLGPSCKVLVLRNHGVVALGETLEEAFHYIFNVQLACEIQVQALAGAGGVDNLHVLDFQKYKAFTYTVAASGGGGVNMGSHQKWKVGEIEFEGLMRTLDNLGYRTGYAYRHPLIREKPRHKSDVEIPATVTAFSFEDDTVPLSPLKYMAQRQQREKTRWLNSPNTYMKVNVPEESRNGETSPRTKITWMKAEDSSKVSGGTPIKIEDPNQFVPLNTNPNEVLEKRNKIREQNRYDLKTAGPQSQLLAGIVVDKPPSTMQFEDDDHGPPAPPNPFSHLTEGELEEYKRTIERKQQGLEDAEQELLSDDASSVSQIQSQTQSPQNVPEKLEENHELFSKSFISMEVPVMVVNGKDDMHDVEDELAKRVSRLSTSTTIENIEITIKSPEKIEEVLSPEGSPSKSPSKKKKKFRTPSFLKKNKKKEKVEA
# UniProt Q9NX38, sequence (Q9NX38 whole entry, looked up): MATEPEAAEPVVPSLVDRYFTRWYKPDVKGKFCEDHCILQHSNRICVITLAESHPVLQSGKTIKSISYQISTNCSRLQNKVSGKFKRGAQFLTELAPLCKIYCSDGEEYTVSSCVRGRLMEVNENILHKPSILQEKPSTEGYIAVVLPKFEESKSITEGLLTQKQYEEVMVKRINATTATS
# UniProt Q9NXW9, sequence (Q9NXW9 whole entry, looked up): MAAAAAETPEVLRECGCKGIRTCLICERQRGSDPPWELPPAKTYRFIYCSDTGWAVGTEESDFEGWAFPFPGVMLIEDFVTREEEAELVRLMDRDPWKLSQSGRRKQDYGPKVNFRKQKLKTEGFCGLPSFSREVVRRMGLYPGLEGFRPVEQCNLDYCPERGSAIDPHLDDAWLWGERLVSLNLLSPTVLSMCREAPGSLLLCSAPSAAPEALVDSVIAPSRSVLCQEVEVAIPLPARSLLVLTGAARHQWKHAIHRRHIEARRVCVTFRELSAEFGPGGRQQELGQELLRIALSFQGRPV
# UniProt P17544, sequence (P17544 whole entry, looked up): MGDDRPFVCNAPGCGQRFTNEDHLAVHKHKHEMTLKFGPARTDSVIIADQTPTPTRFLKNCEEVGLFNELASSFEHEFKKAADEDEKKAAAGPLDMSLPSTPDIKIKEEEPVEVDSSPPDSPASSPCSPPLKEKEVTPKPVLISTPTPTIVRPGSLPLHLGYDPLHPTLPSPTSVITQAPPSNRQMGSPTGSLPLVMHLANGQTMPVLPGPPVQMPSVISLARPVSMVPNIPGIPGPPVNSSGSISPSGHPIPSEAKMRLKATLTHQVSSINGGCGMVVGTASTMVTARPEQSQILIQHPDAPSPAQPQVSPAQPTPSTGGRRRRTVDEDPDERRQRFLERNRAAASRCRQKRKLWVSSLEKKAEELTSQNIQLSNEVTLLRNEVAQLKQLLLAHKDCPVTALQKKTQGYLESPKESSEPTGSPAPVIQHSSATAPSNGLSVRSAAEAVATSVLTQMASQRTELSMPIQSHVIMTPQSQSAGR
# UniProt Q9NWX5, sequence (Q9NWX5 whole entry, looked up): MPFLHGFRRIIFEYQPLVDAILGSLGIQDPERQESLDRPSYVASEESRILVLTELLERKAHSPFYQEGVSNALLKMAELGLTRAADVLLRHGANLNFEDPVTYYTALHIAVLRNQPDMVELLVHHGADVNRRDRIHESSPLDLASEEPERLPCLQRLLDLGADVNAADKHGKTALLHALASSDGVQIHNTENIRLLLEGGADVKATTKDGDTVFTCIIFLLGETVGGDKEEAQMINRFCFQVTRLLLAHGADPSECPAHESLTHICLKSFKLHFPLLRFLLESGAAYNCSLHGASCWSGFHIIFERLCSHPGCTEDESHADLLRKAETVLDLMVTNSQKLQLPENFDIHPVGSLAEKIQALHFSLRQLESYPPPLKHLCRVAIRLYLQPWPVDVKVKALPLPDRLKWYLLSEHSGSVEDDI
row,Target,log2 fold change
1,ATF7 isoform 6 (UniProt P17544),-0.042
2,AIFM2 (UniProt Q9BRQ8),0.019
3,ASB6 (UniProt Q9NWX5),0.125
4,APAF1 (UniProt O14727),0.056
5,ABITRAM (UniProt Q9NX38),-0.114
6,AIF1 (UniProt P55008),0.048
7,ALKBH4 (UniProt Q9NXW9),-0.125
8,ADD3 isoform 2 (UniProt Q9UEY8),-0.029
9,ALDH9A1 (UniProt P49189),-0.125
10,ALDH6A1 (UniProt Q02252),-0.014
11,AGAP3 isoform 4 (UniProt Q96P47),0.252
12,AAMP (UniProt Q13685),0.012

# Compound: CCCS(=O)(=O)Nc1ccc(F)c(C(=O)c2c[nH]c3ncc(-c4ccc(Cl)cc4)cc23)c1F [vemurafenib]
# Assay: as above
# How it was run: as §1
row,Target,log2 fold change
1,ABHD17A isoform 2 (UniProt Q96GS6),-0.039
2,AASDH (UniProt Q4L235),0.094
3,ARFGAP2 (UniProt Q8N6H7),0.02
4,ACTBL2 (UniProt Q562R1),0.139
5,AMD1 (UniProt P17707),-0.126
6,BRD4 (UniProt O60885),0.046
7,ADPRH (UniProt P54922),0.071
8,BDH2 (UniProt Q9BUT1),0.447 (active)
9,ANXA5 (UniProt P08758),0.07
10,BTBD6 (UniProt Q96KE9),0.002
11,BYSL (UniProt Q13895),0.079
12,ALDH2 isoform 2 (UniProt P05091),-0.023
13,ARRDC1 (UniProt Q8N5I2),0.048
14,BRIP1 (UniProt Q9BX63),0.184
15,ADAM15 (UniProt Q13444),-0.022
16,ABCA3 (UniProt Q99758),-0.161
17,AFG1L (UniProt Q8WV93),0.115
18,BRD8 isoform 2 (UniProt Q9H0E9),0.183

row,Target,log2 fold change
1,ASS1 (UniProt P00966),-0.042
2,APOBEC3G (UniProt Q9HC16),0.069
3,ATF7 isoform 6 (UniProt P17544),0.045
4,AIFM2 (UniProt Q9BRQ8),-0.036
5,ASB6 (UniProt Q9NWX5),-0.144
6,APAF1 (UniProt O14727),-0.006
7,ABITRAM (UniProt Q9NX38),0
8,AIF1 (UniProt P55008),-0.112
9,ALKBH4 (UniProt Q9NXW9),-0.048
10,BRD3 (UniProt Q15059),0.198
11,ADD3 isoform 2 (UniProt Q9UEY8),0.059
12,ARHGAP4 isoform 2 (UniProt P98171),0.047
13,ALDH9A1 (UniProt P49189),0.026
14,ALDH6A1 (UniProt Q02252),0.025
15,APOH (UniProt P02749),0.225
16,ANK2 (UniProt Q01484),-0.026
17,AAMP (UniProt Q13685),-0.018
